Compound activity: PubChem BioAssay, National Center for Advancing Translational Sciences (NCATS)
Only some compounds are listed: those with a hit (about 19% of all), similar ones and a draw of the others.
IL-1B inflam inh: qHTS for Inhibitors of Inflammasome Signaling: IL-1-beta AlphaLISA Primary Screen; THP-1 LPS/ATP IL-1B secretion, AlphaLISA, 16 h; hits give low values; hit rate 4.7% among 360,000; activity change, % at 57.5 µM; in the data active means activity change below about -50%; inconclusive means mostly about -30% to -49%; further: on the % scale 0 is the no-effect control and ±100 the full control effect
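THP-1 cells pretreated 1 hr with compounds (up to 57.5 uM final), then stimulated with LPS (250 ng/mL final) plus ATP (1.25 mM final); secreted IL-1B measured by AlphaLISA after 16 hr, decreased signal indicating inhibition.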
TDP1 cell CPT: qHTS for Inhibitors of human tyrosyl-DNA phosphodiesterase 1 (TDP1): qHTS in cells in presence of CPT; chicken DT40 Tdp1-/-;hTDP1 cells + 20 nM CPT, ATP luminescence, 48 h; Potency, µM (highest dose often 46.2 µM), for inactives: top-dose activity change, negative = growth inhibition, actives largely listed as inhibitors; hit rate 12% among 420,000; AID 686979, 2013; further: potency means the concentration at half of the fitted maximal effect; on the % scale 0 is the no-effect control and ±100 the full control effect; nearly all actives have a fitted effect of over 55% in size
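Chicken DT40 Tdp1-/- cells stably complemented with human TDP1 were seeded at 400 cells/well in medium containing 20 nM camptothecin, exposed to pin-transferred compounds, and grown at 37 °C for at least 48 hr. Viability was read as ATP luminescence.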
TDP1 cell noCPT: qHTS for Inhibitors of human tyrosyl-DNA phosphodiesterase 1 (TDP1): qHTS in cells in absence of CPT; DT40 Tdp1-/- hTDP1 cells, no CPT, ATP luminescence, 48 h; Potency, µM (series often up to 46.2 µM), for the others: at the highest dose activity change, negative = growth inhibition, most hits filed as inhibitors; hit rate 15% among 420,000; further: potency means the concentration at half of the fitted maximal effect; on the % scale 0 is the no-effect control and ±100 the full control effect; nearly all actives have a fitted effect of over 55% in size
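Chicken DT40 Tdp1-/- cells complemented with human TDP1, screened without camptothecin (DMSO vehicle only), 400 cells/well. Compounds pin-transferred, cells incubated at 37 °C for at least 48 hr. Growth read as ATP-dependent luminescence (CellTiter-Glo, 30 min at RT).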
ASM inhibitor: Inhibitors of Secretory Acid Sphingomyelinase (S-ASM): qHTS | Sphingomyelin phosphodiesterase (Homo sapiens), P17405 | Potency, µM (top dose mostly 57.5 µM), for inactives: at the top dose activity change, negative = inhibition, usual class: inhibitors | hit rate 0.006% among 340,000 | placental ASM, HMU-PC fluorogenic substrate, 60 min | AID 504937, 2011; further: potency means the concentration at half of the fitted maximal effect
Target sequence (P17405 47-631 limits assumed): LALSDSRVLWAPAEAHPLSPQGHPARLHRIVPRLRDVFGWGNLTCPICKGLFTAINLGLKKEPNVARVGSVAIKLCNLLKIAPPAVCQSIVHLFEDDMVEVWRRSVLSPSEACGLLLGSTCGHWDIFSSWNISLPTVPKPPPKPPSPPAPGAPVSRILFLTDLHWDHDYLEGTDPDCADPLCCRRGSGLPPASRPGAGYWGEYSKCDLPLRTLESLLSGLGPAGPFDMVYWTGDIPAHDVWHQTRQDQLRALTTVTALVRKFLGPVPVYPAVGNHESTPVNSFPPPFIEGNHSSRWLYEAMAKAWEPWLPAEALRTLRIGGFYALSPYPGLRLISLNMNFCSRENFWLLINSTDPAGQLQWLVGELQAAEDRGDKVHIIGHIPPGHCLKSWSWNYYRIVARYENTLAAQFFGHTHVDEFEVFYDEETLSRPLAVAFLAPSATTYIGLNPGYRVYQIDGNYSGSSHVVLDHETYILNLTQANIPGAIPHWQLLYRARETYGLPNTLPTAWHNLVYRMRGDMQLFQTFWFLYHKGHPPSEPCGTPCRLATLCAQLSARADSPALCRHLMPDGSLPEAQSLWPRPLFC
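Fluorescence read-out (Ex 386 nm, Em 447 nm) after stopping the reaction at pH 10. Enzyme: ASM from human placenta; substrate HMU-PC0, 9 uM final; 60 min, 37 °C. Compound preincubation 10 min, ambient temperature.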
TGFb inhibitor: qHTS for Inhibitors of TGF-b; HepG2 CAGA-GFP TGF-b/SMAD3 reporter, GFP fluorescence, 18 h; TGF-beta stimulated, 500 pg/mL final; hit rate 1.2% among 410,000; Potency, µM (highest dose often 46.1 µM), for inactives: at the highest dose activity, negative = inhibition, hits mostly inhibitors; further: potency means the concentration at half of the fitted maximal effect; on the % scale 0 is the no-effect control and ±100 the full control effect; nearly all actives have a fitted effect of over 65% in size
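Inhibition of TGF-beta-driven CAGA-GFP reporter expression in HEPG2 cells is measured by cellular GFP fluorescence after 18 h stimulation with 500 pg/mL recombinant TGF-beta in 1% FBS medium at 37 degrees C.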
HepG2 tox: qHTS for Inhibitors of TGF-b: Cytotox Counterscreen; HepG2 CAGA-GFP viability, ATP luminescence, 18 h; Potency, µM (doses to about 46.1 µM), without a hit: at the highest dose activity change, negative = cytotoxicity, usual class: cytotoxic; hit rate 0.76% among 410,000; further: potency means the concentration at half of the fitted maximal effect
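CellTiter-Glo luminescence gave cytotoxicity after 18 hours at 37 degrees C. The cells were HepG2 CAGA-GFP in 1% FBS DMEM, stimulated with 500 pg/mL TGF-beta after compound addition. %Activity was normalised to no-cell wells (complete cell-killing) and DMSO (no toxicity), and curves were fitted and classified.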
* = called active by the depositor; u = inconclusive; x = no result given; [ ] = remark or other dose. Unless noted, the call rests on the fitted dose curve; in most records, active means well fitted curve in the direction sought with a large enough effect; inconclusive means small, poorly fitted or top-dose-only effect, or another doubt; inactive means no such curve, though single readings can be large; an effect the other way counts as inactive or inconclusive.

SMILES	IL-1B inflam inh	TDP1 cell CPT	TDP1 cell noCPT	ASM inhibitor	TGFb inhibitor	HepG2 tox
COc1cc2c(cc1OC)C(C)N(C(=O)C(NC(=O)c1ccccc1)C(C)C)CC2 (stereo not drawn)	39.2	u	u	-1.3%[11.5 µM]	-7.3%	-10.2%
CCC(=O)NC(c1ccco1)c1cc(Br)c2cccnc2c1O (stereo not drawn)	x	x	x	x	3.98µM*	-17.6%
CC(NC(=O)c1ccc([N+](=O)[O-])o1)C12CC3CC(CC(C3)C1)C2 (stereo not drawn)	-136.0*	u	u	1.7%	11.2µM*	-51.2%
COc1cccc(N2CCN(C(=O)c3cccn3-c3nnc(N4CCCC4)s3)CC2)c1	x	u	u	x	-22.3%	-17.3%
O=C(OC1CCCCC1)c1ccc(NC(=O)C2CCCCC2)cc1	-25.4	u	20.6µM*	-5.5%	u	-19.2%
CCc1ccc(NC(=O)CSc2ccc(-c3sc(C)nc3C)nn2)cc1	71.8	u	u	-7.1%	u	-32.8%
O=C(/C=C/c1c(Cl)nc2ccccn12)N1CCN(c2ccc(F)cc2)CC1	76.7	u	25.9µM*	-1.7%	-12.2%	10.7%
CC(=O)Nc1ccc(S(=O)(=O)N(C)CC(=O)OCC(=O)N(CC(C)C)C2CCS(=O)(=O)C2)cc1 (stereo not drawn)	16.9	-9.8%	1.4%	3.4%	-10.3%	7.5%
Cc1cc(OCC(=O)Nc2ccccc2C(N)=O)c2c(C)cc(=O)oc2c1	-12.1	u	23.1µM*	-7.7%	3.3%	-19.3%
NS(=O)(=O)c1ccc(N/N=C2/CCCCC2C2CCCCC2)c([N+](=O)[O-])c1 (stereo not drawn)	-112.1*	20.6µM*	10.3µM*	-26.0%	u	-115.2%
C[C@@H]1CN([C@H](C)CO)C(=O)Cc2cc(NC(=O)Nc3ccccc3)ccc2O[C@@H]1CN(C)Cc1ccc2c(c1)OCO2	-64.0*	u	u	-6.6%	15.8µM*	17.8µM*
COc1ccc(N2C(=O)CC(Sc3nccc(C)n3)C2=O)cc1 (stereo not drawn)	1.6	-21.6%	-29.5%	-0.2%	-1.6%	0.0%
O=C(CCN1C(=O)c2ccccc2S1(=O)=O)Nc1ccc(C(=O)O)cc1	-1.6	-6.6%	2.0%	-1.1%	-15.1%	-1.6%
Cc1ccc(S(=O)(=O)N2C[C@H]3[C@H]4C(=O)N(c5ccccc5)C(=O)[C@H]4C[C@H](OC(=O)NC4CC4)[C@@]3(O)C2)cc1	24.9	-2.7%	-29.2%	x	-0.2%	-37.0%
O=C(O)c1ccc(N/N=C/c2cccc(F)c2)cc1	23.0	-22.8%	-0.8%	6.5%	0.2%	-9.2%
Cc1csc2nc(CSc3ccc(Cl)cc3)cn12	-90.9*	u	23.1µM*	-6.9%	-16.0%	-17.7%
[O]=[Bi][O]C(=O)[O][Bi]=[O]	x	u	0.8%	x	x	x
O=C1CCCC2=C1C(c1ccc(Cl)cc1)C1C(=O)c3ccccc3C1=N2 (stereo not drawn)	-54.8*	u	u	-14.2%	u	-23.5%
O=C1c2cccc3cc([N+](=O)[O-])cc(c23)C(=O)N1CC1CCCO1 (stereo not drawn)	-72.5*	7.31µM*	6.51µM*	-0.8%	4.2%	-17.9%
Cc1ccc(-n2ncc3c(N4CCCCC4)ncnc32)cc1	x	u	u	x	33.4%	-41.6%
CC(C)c1ccc(COc2ccc(C(=O)N3CCOCC3)cc2)cc1	-6.4	u	23.1µM*	1.4%	-6.8%	-30.1%
O=C(Nc1ccc(Cl)cc1)P(=O)(O)c1ccccc1	15.2	3.7%	-1.0%	4.9%	14.8%	-6.9%
